Hits are enriched below; roughly 5% of the tested compounds scored in any of these assays.
ALR inh – blocks human ALR sulfhydryl oxidase activity; purified ALR, DTT oxidation, H2O2 HRP-luminol luminescence; inhibition, % (test concentration not listed); 290,000 compounds, 3.8% hits;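 active = mean replicate inhibition above about 79%, with every replicate also reaching it, limit read from the data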
PREPL inhibitor – human PREPL enzyme inhibition; recombinant PREPL, fluorescence polarization activity-based probe; inhibition, % at 5.96 µM; 320,000 compounds, 0.68% hits; AID 2751
Target sequence (Q4J6C6 whole entry, looked up): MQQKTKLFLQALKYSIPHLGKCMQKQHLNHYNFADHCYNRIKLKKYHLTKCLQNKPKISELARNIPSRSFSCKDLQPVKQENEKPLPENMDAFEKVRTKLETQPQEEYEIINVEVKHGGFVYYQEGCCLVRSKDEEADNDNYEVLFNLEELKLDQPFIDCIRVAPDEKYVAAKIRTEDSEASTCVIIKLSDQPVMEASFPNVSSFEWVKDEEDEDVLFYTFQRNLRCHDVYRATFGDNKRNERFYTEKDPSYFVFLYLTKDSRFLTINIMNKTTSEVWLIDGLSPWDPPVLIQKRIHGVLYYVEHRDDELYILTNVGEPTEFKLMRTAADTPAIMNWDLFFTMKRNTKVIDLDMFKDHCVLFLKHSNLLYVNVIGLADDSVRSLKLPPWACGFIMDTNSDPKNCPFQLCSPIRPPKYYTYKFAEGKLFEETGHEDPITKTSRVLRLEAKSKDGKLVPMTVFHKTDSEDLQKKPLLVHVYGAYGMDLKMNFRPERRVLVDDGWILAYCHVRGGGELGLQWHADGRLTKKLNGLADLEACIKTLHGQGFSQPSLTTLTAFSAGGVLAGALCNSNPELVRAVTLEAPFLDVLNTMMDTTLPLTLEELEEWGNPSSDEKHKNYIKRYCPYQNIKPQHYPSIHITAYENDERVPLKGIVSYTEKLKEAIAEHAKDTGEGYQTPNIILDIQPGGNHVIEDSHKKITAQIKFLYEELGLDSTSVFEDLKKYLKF
AI-2 QS mod – modulates the Vibrio harveyi AI-2 quorum sensing system. Vibrio harveyi JMH597 AI-2 luminescence/OD600 ratio, 9 h; hits give low values; strain lacks LuxN and CqsS sensors; 0 = neutral-control median. activity change, % at 7.5 µM. 300,000 compounds, 0.4% hits. AID 2094; in the data active = activity change below about -75%, passing the limit was not always enough;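 note: luminescence divided by OD600 gain over 9 h not by final OD600 alone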
CHT inh – human CHT choline transport inhibition; CHT-expressing cells, membrane potential dye, choline response; hits give low values; 310,000 compounds, 0.86% hits; Q9GZV3; B-score at 10 µM;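 active = B-score over 3 SD under the library average, and starting fluorescence ratio not unusually high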;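 note: choline stimulus applied at its EC90 after an EC20 pre-addition; B-score computed on integrated fluorescence ratio after choline addition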
CHT PAM – allosteric activators of human choline transporter CHT; CHT-expressing cells, membrane potential dye, choline EC20; hits give high values; LV-AA mutant CHT in HEK293 cells; B-score at 10 µM; AID 488977; 310,000 compounds, 0.49% hits;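 active = initial fluorescence not abnormally high and integrated response B-score, plate-corrected, over 3 SD above library mean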
PREPL confirm – human PREPL inhibition, confirmation; AID 2803; 2,000 compounds, 67% hits; inhibition, % at 5.96 µM; recombinant PREPL, fluorescence polarization activity probe; shares compounds with PREPL inhibitor
Numbers stand for hits; - = inactive; . = no result shown. Cut-off read from the data, not from the text of the source, unless noted: active = inhibition above about 43%; inactive = the rest.

SMILES	ALR inh	PREPL inhibitor	AI-2 QS mod	CHT inh	CHT PAM	PREPL confirm
CCC(C)[C@H](NC(=O)[C@@H]1CSC2c3ccccc3C(=O)N21)C(=O)NCc1ccco1 (stereo partly specified)	-	-	-	-	-	.
O=c1[nH]c(SCc2ccc(Cl)cc2)nc2ccccc12	-	-	-	-	-	.
COc1ccc(CN2CCC(n3nccc3NC(=O)C3CC3)CC2)c(Cl)c1OC	-	-	-	-	-	.
CCN(Cc1ccccc1)C(=O)c1cc(COc2c(F)cccc2F)on1	-	-	-	-	-	.
Cc1c(-c2ccncc2)oc2ccc(Br)cc2c1=O	-	-	-	-	-	.
CCOC(=O)c1ccc[n+](C(C)C(=O)c2ccc(-c3ccccc3)cc2)c1 (stereo unspecified)	-	61	-	-	-	48
CCCS(=O)(=O)N1CCCC(C(=O)NCC(OC)OC)C1 (stereo unspecified)	-	-	-	-	-	.
C(=N\Nc1nc2ccccc2s1)/c1ccco1	-	-	-	-	-	.
O=C1C=C(c2ccccc2)CC(c2cccs2)C1n1cnc([N+](=O)[O-])c1 (stereo unspecified)	-	48	-	-	-	45
CN1c2ccsc2/C(=N/Nc2ccccc2)CS1(=O)=O	99	48	-	-	-	-
CC(C)C[C@@H]1NC(=O)[C@H](CO)NC(=O)c2cc([N+](=O)[O-])cc(I)c2OCC[C@@H](C(N)=O)NC1=O	-	-	.	-	-	.
O=C(CCc1nc2ccccc2n1-c1ccccc1)NCCO	-	-	-	-	-	.
COc1ccc(Nc2nc(-c3sc(N)nc3C)cs2)cc1	-	50	-	-	-	-
C[C@@H]1COC(=O)[C@@H](CC(=O)OC(C)(C)C)C/C=C\C[C@H](CC(=O)NCCO)C(=O)N1	-	-	.	.	.	.
Nc1nonc1-n1nnc(C(=O)N/N=C/c2ccccc2Cl)c1CN1CCOCC1	.	-	-	-	-	.
Cc1ccc(OCc2csc(N)n2)cc1	-	-	-	-	-	.
COc1ccc(NC(=O)C(=S)N2CCCC2)cc1	-	-	-	-	-	.
COc1ccc(NC(=O)NNC(=O)C(C)Oc2ccc3ccccc3c2)cc1OC (stereo unspecified)	-	-	-	-	-	.
CCOc1ccc(C(C)=O)cc1COc1ccc(C)nc1[N+](=O)[O-]	.	-	-	-	-	.
Cc1ccc2nc3c(cc(C(=O)NCCc4ccccc4)c(=N)n3CCN3CCOCC3)c(=O)n2c1	-	45	-	-	-	-
COc1cc(/C=N\NC(=O)c2ccc(Cn3cc(Br)c([N+](=O)[O-])n3)o2)cc(OC)c1O	100	51	-	-	-	-
C=CCn1c(SCCOc2ccccc2)nnc1C(C)NC(=O)c1ccccc1 (stereo unspecified)	-	-	-	-	-	.
O=C(NC1CCCCC1)C(c1ccccc1)N(Cc1ccc2c(c1)OCO2)C(=O)c1cnsn1 (stereo unspecified)	-	46	-	-	-	-
CCOc1ccccc1/C=N/NC(=O)c1nnn(-c2nonc2N)c1CN1CCC(C)CC1	-	-	-	-	-	.
Cn1c(=O)[nH]c(=O)c2c1nc(N1CCOCC1)n2CCc1ccccc1	-	-	-	-	-	.
SMILES	ALR inh	PREPL inhibitor	AI-2 QS mod	CHT inh	CHT PAM	PREPL confirm
O=C(CSc1ccccc1F)Nc1ccc(N2CCOCC2)cc1	-	55	.	.	.	52
Cc1ccc(NC(=O)NNc2cccc(Cl)n2)cc1	-	-	-	-	-	.
CN(CC(=O)Nc1ccccc1Cl)C(=O)c1cccc(S(=O)(=O)N2CCN(c3ccc(F)cc3)CC2)c1	-	-	-	-	-	.
CC(=O)c1c(C)n(-c2ccccc2)c2ccc(OCC(N)=O)cc12	.	-	-	-	-	.
CCCCNc1c(-c2ccc(SC(C)CC)cc2)nc2cnccn12 (stereo unspecified)	-	59	.	.	.	55
Cc1ccc(-c2ccccc2NC(=O)CS(=O)CC(=O)Nc2ccc(C)c(Cl)c2)o1 (stereo unspecified)	99	60	-	-	-	-
Cc1cnc(C(=O)OCC(=O)NCc2ccc3c(c2)OCO3)cn1	-	-	-	-	-	.
Nc1c(N(CCC2=CCCCC2)C(=O)c2ccccc2F)c(=O)[nH]c(=O)n1Cc1ccccc1	-	69	.	.	.	-
Cn1ccc2cc(-c3ccc4ncnc(NCc5cccs5)c4c3)ccc21	-	50	.	.	.	-
Cc1ccc(NC(=O)c2ccc3c(c2)N(CC(=O)N2CCCCC2)C(=O)C(C)(C)O3)cc1	-	48	-	-	-	-
NS(=O)(=O)c1ccc(CCNC(=O)c2ccc3c(c2)N(Cc2ccccc2)CCS3)cc1	-	-	-	-	-	.
C[C@H](CO)N1C[C@H](C)[C@@H](CN(C)S(=O)(=O)c2ccc(F)cc2)Oc2c(NC(=O)Cc3ccccc3)cccc2C1=O	.	44	.	.	.	-
COc1ccc(N2CCN(C(=O)c3ccc(Cn4c(=S)[nH]c5ccc(N6CCOCC6)cc5c4=O)cc3)CC2)cc1	-	45	-	-	-	45
C#CCOCCOCCOCCNc1nc(N2CCN(C(=O)[C@H](CCCCN)n3cc([C@@H](N)CO)nn3)CC2)nc(N2CCN(C(=O)[C@H](Cc3cc4ccccc4[nH]3)n3cc([C@@H](N)Cc4ccc(O)cc4)nn3)CC2)n1	-	55	-	-	-	50
O=C(OCc1ccc(F)cc1)c1cc(S(=O)(=O)N2CCCCC2)ccc1N1CCOCC1	-	-	-	-	-	.
CC(C)[C@@H]1CN=C(N)N1C[C@@H]1CCCN1C[C@H](C)N1C[C@@H](Cc2ccccc2)N(CCc2ccc(Cl)c(Cl)c2)C1=N	.	63	.	.	.	61
COc1ccc(N2CCN(c3ncnc4c3[nH]c3ccccc34)CC2)cc1	-	52	-	-	-	46
Cc1ccc(CNc2ccc(N3CCOCC3)cc2)cc1	99	44	.	-	-	-
Cc1ccc(C2=NS(=O)(=O)N(C)C(C(=O)NC3CCCC3)=C2)cc1	-	-	-	-	-	.
O=C(c1ccccc1)c1cc2c(cc1[N+](=O)[O-])OCCO2	-	-	-	-	-	.
Brc1ccc(N=NNc2ccccc2)cc1	-	-	-	-	-	.
CCOC(=O)c1cn2nc(N3CCCCC3)ccc2n1	-	-	-	-	-	.
Cc1ccc2nc(C)c3c(c2c1)COC3	-	-	-	-	-	.
CCOc1ccc(NCc2nc3ccccc3n2CCOc2ccccc2)cc1	-	45	-	-	-	45
O=C(Nc1ccccc1)OCCOc1ccccc1	-	-	-	-	-	.
CCn1c(SCC(=O)N2CCc3ccccc3C2)nc2sc(C)c(C)c2c1=O	-	44	-	-	-	-
